# Reference: PubChem BioAssay (Tox21)
# Where “and” joins values, the source holds several entries; their conditions need not be identical. Equal entries are not always repeated. Inconclusive results are not listed. Entries that show only a call come without a potency. The source holds several records for some structures; these can differ, active in one and inactive in another. Calls of active or inactive are those of the source. Unless noted, calls follow the shape of the dose curve; as a rule, active = well fitted curve in the direction sought with a large enough effect in the repeat runs; inconclusive = weak or mixed curves; inactive = no such curve, though single readings can be large; an effect the other way counts as inactive or inconclusive.
# Assays:
# [1] = biological target: Thyrotropin receptor (Homo sapiens) (UniProt P16473); assay: qHTS assay to identify small molecule agonists of the thyroid stimulating hormone receptor (TSHR) signaling pathway (AID 1224843; calls by dose curve; also: nearly all actives have a fitted effect of over 45% in size)
# Summary of the method: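 Using 15 concentrations per compound in triplicate, cAMP production was monitored in TSHR-HEK293 cells after 30 min compound incubation at RT; HTRF reagents followed, with fluorescence intensity recorded after 1 h.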
# [2] = qHTS assay to identify small molecule agonists of the hypoxia (HIF-1) signaling pathway - cell viability counter screen (AID 1224844; calls by dose curve; also: nearly all actives have a fitted effect of over 50% in size)
# Summary of the method: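 CellTiter-Glo luminescence read-out, 30 min RT, taken in the same wells as the beta-lactamase HRE reporter assay; HRE-bla ME-180 cells, 0.5% dialyzed FBS, 17 hr compound treatment at 37C, 5% CO2.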
# [3] = qHTS assay to identify small molecule agonists of H2AX (AID 1224845; active = well fitted activation curve with a large enough effect in the signal ratio in the repeat runs, not every such curve was filed as active; the % refers to the signal ratio)
# Summary of the method: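 Wild-type CHO-K1 cells plated overnight, then exposed 3 hr at 37C to compounds at 15 concentrations (0.76% DMSO). Lysed, then HTRF anti-pH2AX(S139)-cryptate/anti-H2AX-d2 detection after 24 hr at room temperature; emissions 665 and 620 nm.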
# [4] = qHTS assay to identify small molecule agonists of the hypoxia (HIF-1) signaling pathway (AID 1224846; active = well fitted activation curve with a large enough effect in the signal ratio in the repeat runs, not every such curve was filed as active; the % refers to the signal ratio)
# Summary of the method: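 Beta-lactamase FRET read-out (CCF4-AM substrate) from ME-180 cells carrying an HRE-driven bla reporter, after 17 hrs compound exposure at 37C/5% CO2. Cells were seeded at 2,000 per well in 0.5% dialyzed FBS medium and preincubated 5 hrs.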
# [5] = qHTS assay to identify small molecule agonists of H2AX - cell viability counter screen (AID 1224847; calls by dose curve; also: top concentration of the series differs between compounds; nearly all actives have a fitted effect of over 30% in size)
# Summary of the method: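 Counter-screen for viability: CellTiter-Glo ATP luminescence read after 3 h compound treatment (15-point titration, 0.76% DMSO final) of CHO-K1 cells at 37C, with 30 min room-temperature reagent incubation.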
# [6] = qHTS RealTime-Glo MT Cell Viability Assay in HepG2 cells - 24 hour (AID 1224867); also: nearly all actives have a fitted effect of over 50% in size
# Summary of the method: (§1)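 Compound treatment began 5 h after plating HepG2 cells (600/well) with NanoLuc luciferase and prosubstrate. Plates stayed at 37 C for 40 h; luminescence was captured at six time points, 0 h through 40 h.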
# [7] = qHTS RealTime-Glo MT Cell Viability Assay in HEK293 cells - 32 hour (AID 1224868); also: nearly all actives have a fitted effect of over 50% in size; also: potency is read from the fitted curve at half-maximal effect
# Summary of the method: (§2)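 Quantitative high-throughput screen of the Tox21 10K library in HEK293: cells and RealTime-Glo reagents plated together, compound added at 5 h, luminescence monitored through 40 h at 37 C.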
# [8] = A CellTox Green Cytotoxicity Assay to monitor cytotoxicity in HEK293 cells - 0 hour (AID 1224869); also: nearly all actives have a fitted effect of over 50% in size
# Summary of the method: (§3)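 Read-out: fluorescence of a cell-impermeant cyanine dye staining DNA of dead cells, proportional to cytotoxicity. HEK293, 600 cells/well with reagent, compound (23 nL DMSO) added after 5 h; reads at 0, 8, 16, 24, 32, 40 h.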
# [9] = qHTS RealTime-Glo MT Cell Viability Assay in HepG2 cells - 40 hour (AID 1224870); also: nearly all actives have a fitted effect of over 50% in size
# Summary of the method: (§4)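 HepG2 cells mixed with RealTime-Glo MT reagents (NanoLuc plus cell-permeant prosubstrate) were seeded at 600 cells/well, incubated 5 h at 37 C/5% CO2, then pinned with compounds in DMSO; nonlytic luminescence tracked viability during 40 h treatment.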
# [10] = A CellTox Green Cytotoxicity Assay to monitor cytotoxicity in HEK293 cells - 40 hour (AID 1224871); also: nearly all actives have a fitted effect of over 45% in size; also: potency is read from the fitted curve at half-maximal effect
# Summary of the method: as §3
# [11] = qHTS RealTime-Glo MT Cell Viability Assay in HEK293 cells - 16 hour (AID 1224872); also: nearly all actives have a fitted effect of over 50% in size; also: potency is read from the fitted curve at half-maximal effect
# Summary of the method: as §2
# [12] = qHTS RealTime-Glo MT Cell Viability Assay in HepG2 cells - 8 hour (AID 1224873); also: nearly all actives have a fitted effect of over 55% in size
# Summary of the method: as §4
# [13] = qHTS RealTime-Glo MT Cell Viability Assay in HEK293 cells - 40 hour (AID 1224874); settings: RealTime-Glo luminescence; max response: stronger effect = lower value; also: nearly all actives have a fitted effect of over 50% in size; also: potency is read from the fitted curve at half-maximal effect
# Summary of the method: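 Luminescence readout at each listed time point; HEK293, 600 cells/well, RealTime-Glo MT reagent added with cells; compounds pinned (23 nL in DMSO) after 5 h at 37 C; continuous culture at 37 C.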
# [14] = A CellTox Green Cytotoxicity Assay to monitor cytotoxicity in HEK293 cells - 24 hour (AID 1224875); also: nearly all actives have a fitted effect of over 45% in size
# Summary of the method: as §3
# [15] = A CellTox Green Cytotoxicity Assay to monitor cytotoxicity in HepG2 cells - 16 hour (AID 1224876); also: nearly all actives have a fitted effect of over 45% in size
# Summary of the method: (§5)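 HepG2, 600 cells/well premixed w/ CellTox Green; 5 h settle, 37 C/5% CO2; pintool cpd add (DMSO); 37 C, 40 h; fluorescence read at 0, 8, 16, 24, 32, 40 h.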
# [16] = qHTS RealTime-Glo MT Cell Viability Assay in HepG2 cells - 32 hour (AID 1224877); also: nearly all actives have a fitted effect of over 55% in size
# Summary of the method: as §1
# [17] = qHTS assay to identify small molecule antagonists of the estrogen related receptor (ERR) signaling pathway from Tox21 library (AID 1224848); also: nearly all actives have a fitted effect of over 50% in size
# Summary of the method: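 Tox21 10K compounds in DMSO tested for ERR pathway antagonism in NTP's ERR cell line; 18 h, 37 C exposure; ONE-Glo luminescence.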
# [18] = qHTS assay to identify small molecule agonists of the estrogen related receptor (ERR) signaling pathway from Tox21 library (AID 1224849; calls by dose curve; also: nearly all actives have a fitted effect of over 15% in size); settings: ERR reporter cell line, ONE-Glo luciferase, 18 h; at 92.4 µM (top of the series) unless noted
# Summary of the method: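 Luminescence readout (ONE-Glo, 30 min RT) after 18 h compound exposure at 37 C of NTP-supplied ERR reporter cells; cells were plated 6 h before compound addition by pin tool.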
# [19] = A CellTox Green Cytotoxicity Assay to monitor cytotoxicity in HepG2 cells - 24 hour (AID 1224878); also: nearly all actives have a fitted effect of over 45% in size; also: potency is read from the fitted curve at half-maximal effect
# Summary of the method: as §5
# [20] = A CellTox Green Cytotoxicity Assay to monitor cytotoxicity in HepG2 cells - 40 hour (AID 1224879); also: nearly all actives have a fitted effect of over 40% in size
# Summary of the method: as §5
# Thyrotropin receptor (Homo sapiens), sequence (P16473 whole entry, looked up): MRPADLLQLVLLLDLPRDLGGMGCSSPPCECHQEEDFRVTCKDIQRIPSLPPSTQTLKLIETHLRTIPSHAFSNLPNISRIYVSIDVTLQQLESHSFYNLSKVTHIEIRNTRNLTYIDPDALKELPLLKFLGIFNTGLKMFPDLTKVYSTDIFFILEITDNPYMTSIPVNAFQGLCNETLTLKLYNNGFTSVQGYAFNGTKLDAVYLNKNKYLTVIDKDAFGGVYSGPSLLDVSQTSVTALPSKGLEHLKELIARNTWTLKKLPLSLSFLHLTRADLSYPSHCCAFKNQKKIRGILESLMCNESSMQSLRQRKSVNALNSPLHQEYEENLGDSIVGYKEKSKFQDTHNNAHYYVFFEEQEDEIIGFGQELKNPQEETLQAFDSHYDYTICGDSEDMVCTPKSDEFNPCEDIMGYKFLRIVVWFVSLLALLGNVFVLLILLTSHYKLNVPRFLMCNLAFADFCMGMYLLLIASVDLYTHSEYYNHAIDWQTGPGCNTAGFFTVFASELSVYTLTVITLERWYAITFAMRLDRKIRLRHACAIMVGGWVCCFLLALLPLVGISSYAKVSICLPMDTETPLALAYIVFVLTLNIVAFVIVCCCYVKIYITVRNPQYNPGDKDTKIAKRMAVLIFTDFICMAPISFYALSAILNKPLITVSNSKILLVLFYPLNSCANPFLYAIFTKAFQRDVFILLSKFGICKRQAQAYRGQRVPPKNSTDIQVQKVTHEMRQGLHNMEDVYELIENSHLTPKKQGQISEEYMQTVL
compound,measurement,setting,value
CC1=C2[C@@H]([C@H](C)CC[C@H]2/C=C(\C)C(=O)O)[C@H](O)C1,Potency,[1],inactive
same,Potency,[2],inactive
same,Potency,[3],inactive
same,outcome,[4],inactive
same,Potency,[5],inactive
same,Potency,[6],inactive
same,Potency,[7],inactive
same,Potency,[8],inactive
same,Potency,[9],inactive
same,Potency,[10],inactive
same,Potency,[11],inactive
same,Potency,[12],inactive
same,max response,[13],-2.63% (inactive)
same,Potency,[14],inactive
same,Potency,[15],inactive
same,Potency,[16],inactive
O=C(O)CCS,Potency,[1],inactive
same,Potency,[2],inactive
same,Potency,[3],inactive
same,outcome,[4],inactive
same,Potency,[5],inactive
same,Potency,[17],inactive
same,"activity change, positive = activation",[18],4.53% (inactive)
same,Potency,[6],inactive
same,Potency,[7],inactive
same,Potency,[8],inactive
same,Potency,[9],inactive
same,Potency,[10],inactive
same,Potency,[11],inactive
same,Potency,[12],inactive
same,max response,[13],7.66% (inactive)
same,Potency,[15],inactive
same,Potency,[16],inactive
same,Potency,[19],inactive
same,Potency,[20],inactive
SCCc1cnccn1,Potency,[1],inactive
same,Potency,[2],inactive
same,Potency,[3],inactive
same,outcome,[4],inactive
same,Potency,[5],inactive
same,"activity change, positive = activation",[18],-18.7% (inactive)
same,Potency,[6],inactive
same,Potency,[7],inactive
same,Potency,[9],inactive
same,Potency,[11],inactive
same,Potency,[12],inactive
same,max response,[13],10.1% (inactive)
same,Potency,[14],inactive
same,Potency,[15],inactive
same,Potency,[16],inactive
same,Potency,[19],inactive
same,Potency,[20],inactive
CCOC(=O)c1ccc(NC(=O)CN2CCCCC2)cc1,Potency,[1],inactive
same,Potency,[2],inactive
same,Potency,[3],inactive
same,outcome,[4],inactive
same,Potency,[5],inactive
same,Potency,[17],inactive
same,"activity change, positive = activation",[18],5.71% [at 42.5 µM] (inactive)
same,Potency,[6],inactive
same,Potency,[7],inactive
same,Potency,[10],inactive
same,Potency,[11],inactive
same,Potency,[12],inactive
same,max response,[13],-19.4% (inactive)
same,Potency,[14],inactive
same,Potency,[15],inactive
same,Potency,[16],inactive
same,Potency,[19],inactive
same,Potency,[20],inactive
COc1cc(NS(=O)(=O)c2ccc(N)cc2)nc(C)n1,Potency,[1],inactive
same,Potency,[2],inactive
same,Potency,[3],inactive
same,outcome,[4],inactive
same,Potency,[5],inactive
same,Potency,[17],inactive
same,"activity change, positive = activation",[18],5.82% [at 42.5 µM] (inactive)
same,Potency,[6],inactive
same,Potency,[7],inactive
same,Potency,[8],inactive
same,Potency,[9],inactive
same,Potency,[10],inactive
same,Potency,[11],inactive
same,Potency,[12],inactive
same,max response,[13],9.67% (inactive)
same,Potency,[14],inactive
same,Potency,[16],inactive
same,Potency,[19],inactive
same,Potency,[20],inactive
CCCCCCC(CO)CCCC (stereo unspecified),Potency,[1],inactive
same,Potency,[2],inactive
same,Potency,[3],inactive
same,outcome,[4],inactive
same,Potency,[5],inactive
same,Potency,[6],inactive
same,Potency,[7],inactive
same,Potency,[8],inactive
same,Potency,[9],inactive
same,Potency,[10],inactive
same,Potency,[11],inactive
same,Potency,[12],inactive
same,max response,[13],4.35% (inactive)
same,Potency,[14],inactive
same,Potency,[15],inactive
same,Potency,[16],inactive
same,Potency,[19],inactive
same,Potency,[20],inactive
CN=C(N)NC(=O)Nc1c(C)cccc1C,Potency,[1],inactive
same,Potency,[2],inactive
same,Potency,[3],inactive
same,outcome,[4],inactive
same,Potency,[5],inactive
same,Potency,[17],inactive
same,"activity change, positive = activation",[18],-0.434% [at 42.5 µM] (inactive)
same,Potency,[6],inactive
same,Potency,[7],inactive
same,Potency,[11],inactive
same,Potency,[12],inactive
same,max response,[13],5.93% (inactive)
same,Potency,[14],inactive
same,Potency,[15],inactive
same,Potency,[16],inactive
O=C(NS(=O)(=O)/C=C/c1ccccc1)c1ccc(F)cc1Cl,Potency,[1],inactive
same,Potency,[2],inactive
same,Potency,[3],inactive
same,outcome,[4],inactive
same,Potency,[5],inactive
same,Potency,[17],inactive
same,Potency,[6],inactive
same,Potency,[8],inactive
same,Potency,[9],inactive
same,Potency,[10],inactive
same,Potency,[11],inactive
same,Potency,[12],inactive
same,Potency,[14],inactive
same,Potency,[16],inactive
same,Potency,[19],54.9 µM (active)
O=C(O)c1ccc(O)cc1O,Potency,[1],inactive
same,Potency,[2],inactive
same,Potency,[3],inactive
same,outcome,[4],inactive
same,Potency,[5],inactive
same,Potency,[17],inactive
same,"activity change, positive = activation",[18],-9.45% (inactive)
same,Potency,[6],inactive
same,Potency,[7],inactive
same,Potency,[8],inactive
same,Potency,[9],inactive
same,Potency,[10],inactive
same,Potency,[11],inactive
same,Potency,[12],inactive
same,max response,[13],-2.47% (inactive)
same,Potency,[14],inactive
same,Potency,[15],inactive
same,Potency,[16],inactive
same,Potency,[19],inactive
same,Potency,[20],inactive
COc1ccc(/C=C/C(=O)c2ccc(OC)cc2OC)cc1,Potency,[1],inactive
same,Potency,[2],inactive
same,Potency,[3],inactive
same,outcome,[4],inactive
same,Potency,[5],inactive
same,"activity change, positive = activation",[18],-32.9% [at 42.5 µM] (inactive)
same,Potency,[6],inactive
same,Potency,[7],inactive
same,Potency,[8],inactive
same,Potency,[9],inactive
same,Potency,[10],inactive
same,Potency,[11],inactive
same,Potency,[12],inactive
same,Potency,[14],inactive
same,Potency,[16],inactive
CC(C)(C(=O)c1cccnc1)c1cccnc1,Potency,[1],inactive
same,Potency,[2],inactive
same,Potency,[3],inactive
same,outcome,[4],inactive
same,Potency,[5],inactive
same,Potency,[6],inactive
same,Potency,[7],inactive
same,Potency,[8],inactive
same,Potency,[9],inactive
same,Potency,[10],inactive
same,Potency,[11],inactive
same,Potency,[12],inactive
same,max response,[13],6.53% (inactive)
same,Potency,[14],inactive
same,Potency,[15],inactive
same,Potency,[16],inactive
same,Potency,[19],inactive
same,Potency,[20],inactive
CCCCCCCC(=O)OCCCCCC,Potency,[1],inactive
same,Potency,[2],inactive
same,Potency,[3],inactive
same,outcome,[4],inactive
same,Potency,[5],inactive
same,Potency,[17],inactive
same,"activity change, positive = activation",[18],-7.04% (inactive)
same,Potency,[6],inactive
same,Potency,[7],3.47 µM (active)
same,Potency,[8],inactive
same,Potency,[9],inactive
same,Potency,[12],inactive
same,Potency,[13],3.47 µM (active)
same,Potency,[15],inactive
same,Potency,[16],inactive
same,Potency,[19],inactive
same,Potency,[20],inactive
COC(C)(C)OC,Potency,[1],inactive
same,Potency,[2],inactive
same,Potency,[3],inactive
same,outcome,[4],inactive
same,Potency,[5],inactive
same,Potency,[17],inactive
same,"activity change, positive = activation",[18],2.58% (inactive)
same,Potency,[6],inactive
same,Potency,[7],inactive
same,Potency,[8],inactive
same,Potency,[9],inactive
same,Potency,[10],inactive
same,Potency,[11],inactive
same,Potency,[12],inactive
same,max response,[13],15.9% (inactive)
same,Potency,[14],inactive
same,Potency,[15],inactive
same,Potency,[16],inactive
same,Potency,[19],inactive
same,Potency,[20],inactive
COc1ccc2nc(S(=O)Cc3ncc(C)c(OC)c3C)[nH]c2c1 (stereo unspecified),Potency,[1],inactive
same,Potency,[2],inactive
same,Potency,[3],inactive
same,outcome,[4],inactive
same,Potency,[5],inactive
same,Potency,[6],inactive
same,Potency,[7],21.6 µM (active) and inactive
same,Potency,[8],inactive
same,Potency,[9],inactive
same,Potency,[10],inactive and 1.7 nM (active)
same,Potency,[11],21.6 µM (active) and inactive
same,Potency,[12],inactive
same,Potency,[13],19.3 µM (active)
same,max response,[13],-10.3% (inactive)
same,Potency,[14],inactive
same,Potency,[15],inactive
same,Potency,[16],inactive
same,Potency,[19],inactive
same,Potency,[20],inactive
